Screening data as filed in PubChem BioAssay.
In the library only some 2.4% were active in any assay of this set; here they are far more common.
Efa HMGR inh: inhibitors of class II HMG-CoA reductase from Enterococcus faecalis. purified E. faecalis HMGR, NADPH absorbance 340 nm kinetic. 0.41% of 190,000 active. inhibition, % at 10 µM. AID 1066;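 active = inhibition above a set limit, the median over all tested compounds plus 3 SD, cut at about 9.5% in these data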;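 note: enzyme runs in reverse so mevalonate oxidation gives rising NADPH absorbance; 0% = complete reaction with DMSO and 100% = background rate lacking mevalonate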
PHOSPHO1 block: blocks human PHOSPHO1 phosphatase activity; inhibition, % at 13.3 µM; recombinant PHOSPHO1, absorbance phosphatase assay; Q8TCT1; 1.1% of 290,000 active; in the data active = inhibition above about 60%
eIF4H inh: inhibitors of RNA binding by human eIF4H; Q15056; eIF4H fluorescence polarization binding assay; inhibition, % at 35 µM; 0.94% of 290,000 active; AID 2012;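 note: calls also rest on retests at 20 µM and on dose response follow-up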
PABP polyA inh: blocks human PABP binding to poly(A) RNA; P11940; fluorescence polarization; calls only at 35 µM; 1% of 290,000 active; AID 2014;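 note: calls also rest on retests at 20 µM and on dose response follow-up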
Target sequence (P11940 whole entry, looked up): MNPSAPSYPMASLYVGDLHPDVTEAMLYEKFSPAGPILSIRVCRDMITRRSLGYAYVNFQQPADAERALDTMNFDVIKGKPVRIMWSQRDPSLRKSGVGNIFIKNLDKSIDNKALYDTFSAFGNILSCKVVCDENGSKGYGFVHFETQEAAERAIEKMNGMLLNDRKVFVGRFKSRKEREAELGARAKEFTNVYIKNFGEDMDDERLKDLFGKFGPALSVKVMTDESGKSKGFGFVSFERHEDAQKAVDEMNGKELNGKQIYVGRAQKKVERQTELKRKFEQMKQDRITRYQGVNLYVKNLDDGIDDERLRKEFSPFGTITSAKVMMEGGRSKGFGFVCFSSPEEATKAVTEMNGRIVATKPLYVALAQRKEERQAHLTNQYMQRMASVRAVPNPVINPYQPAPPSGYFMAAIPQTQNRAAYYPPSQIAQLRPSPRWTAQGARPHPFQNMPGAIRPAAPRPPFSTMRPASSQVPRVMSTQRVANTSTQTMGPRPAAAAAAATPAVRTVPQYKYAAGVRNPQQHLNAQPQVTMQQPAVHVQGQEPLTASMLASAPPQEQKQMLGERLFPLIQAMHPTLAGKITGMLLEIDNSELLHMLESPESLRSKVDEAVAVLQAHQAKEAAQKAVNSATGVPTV
MLLE-PAM2 inh: blocks PAM2 peptide binding to the PABP1 MLLE domain | P11940 | inhibition, % at 20 µM | GST-MLLE / FITC-PAM2 fluorescence polarization | 0.36% of 360,000 active; in the data active = inhibition above about 35%, passing the limit was not always enough;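 note: plate controls were DMSO wells with GST-MLLE for no effect and wells lacking GST-MLLE protein for full effect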
* hit, by the source's call; i = inactive; . = no result shown; + = active, no number; ! = not active in a repeat. Unless noted, the rule behind the calls is not given here.

SMILES	Efa HMGR inh	PHOSPHO1 block	eIF4H inh	PABP polyA inh	MLLE-PAM2 inh
O=c1c2ccccc2ncn1CCCSc1ccccc1	-0.9	-5.3	105.8*	+	-2.1
C=CCCC(=O)Nc1nc(C)c(-c2csc(Nc3cc(OC)ccc3OC)n2)s1	-2.9	71.9*	-3.0	i	22.1
CC(=O)N1CCN(S(=O)(=O)c2cccc(C(=O)Nc3cc(C(F)(F)F)ccc3N3CCOCC3)c2)CC1	.	-12.4	-15.2	i	-17.3
CC(=O)C1=C(O)C(=O)N(C)C1c1ccccc1F (configuration not stated)	15.5*	-6.0	-1.6	i	15.0
CCOC(=O)N1CCC(N(CCN(C)C)C(=S)Nc2ccccc2OC)CC1	0.1	-9.8	-2.7	i	18.0
CCOC(=O)C1=C(C)N=c2s/c(=C/c3ccc(OCC(=O)O)cc3)c(=O)n2C1c1ccc(SC)cc1 (configuration not stated)	.	35.6	62.9*	+	-129.3
Cc1ccc(SCc2cc(=O)c3c(=O)n(-c4ccccc4)[nH]c3[nH]2)cc1	0.4	42.1	92.7	+	17.3
Cc1nn(C(C)C(=O)NNC(=S)Nc2ccc(Cl)cc2)c(C)c1[N+](=O)[O-] (configuration not stated)	-5.8	94.5*	8.7	i	29.4
O=c1c2ccccc2ncn1CCCSc1ccc(Cl)cc1	-5.1	-5.2	-3.2	i	-11.0
CCC(Sc1nnc(-c2ccc(C)c(Cl)c2)n1CC)C(=O)Nc1nccs1 (configuration not stated)	-6.0	62.4*	1.3	i	-92.9
Cc1nn(CCC(=O)N2CCN(S(=O)(=O)c3ccccc3)CC2)c(C)c1C	.	31.0	7.5	i	4.7
c1ccc(COC2CCCN(Cc3nc(-c4cnccn4)no3)C2)nc1 (configuration not stated)	-0.1	61.1*	-3.4	i	0.7
O=C(CSc1nc2ccccc2n1CCc1ccccc1)N1CCOCC1	-14.7	-16.4	-5.4	i	-7.2
CCN1CCN(c2cc(-c3ccccc3)nc3cc(-c4cccc(F)c4)nn23)CC1	9.6*	-2.3	1.5	i	-5.5
Cc1cc(C(=O)NCc2ccco2)c2ccccc2n1	-2.3	20.3	-3.7	i	5.7
O=C(CSc1nnc(-c2cccnc2)o1)Nc1ccccc1F	.	.	.	.	44.3*
CCC(=O)c1ccccc1OCCCCn1cncn1	.	30.5	1.7	i	5.2
c1ccc(-n2nnc3c(N4CCOCC4)ncnc32)cc1	4.2	68.5*	-6.2	i	39.1
O=C1N=C(N2CCN(c3ccccc3)CC2)S/C1=C/c1cccs1	-8.0	3.5	4.1	i	11.8
CCCC(C(=O)NC1=NCCS1)c1ccccc1 (configuration not stated)	-3.4	17.2	-7.7	i	8.8
O=C(N/N=C/c1c[nH]c2ccc(Br)cc12)c1ccn(Cc2ccc(Cl)cc2)n1	-2.4	62.0*	-1.1	i	-4.5
Cc1cccc2cc(C3CC(c4ccco4)=NN3C(=O)CCC(=O)O)c(Cl)nc12 (configuration not stated)	1.4	0.6	56.4*	i	-8.7
O=C(CNC(=O)c1ccc(Br)o1)Nc1ccc(F)c(S(=O)(=O)N2CCOCC2)c1	.	.	.	.	-2.5
O=C(Cn1cc(COc2c(F)c(F)cc(F)c2F)nn1)c1ccc(O)cc1	.	.	.	.	-15.8
CC(C)n1c(-c2ccc(C(C)(C)C)cc2)n[nH]c1=S	-1.3	99.1*	1.6	i	-0.4
SMILES	Efa HMGR inh	PHOSPHO1 block	eIF4H inh	PABP polyA inh	MLLE-PAM2 inh
COc1ccc(NC(=O)CSc2ncc(-c3ccc(F)cc3)n2Cc2ccco2)cc1	-5.0	8.0	-17.0	i	-21.2
COC(=O)[C@@]12CCCCN1[C@H](c1ccc(-c3cccc(Cl)c3)c(OC)c1)[C@H]1C(=O)N(C)C(=O)[C@H]12	.	.	.	.	-1.6
O=S(=O)(O)c1cc(O)c2c(O)c(N=Nc3cc(Cl)ccc3O)c(S(=O)(=O)O)cc2c1	.	37.3	80.4*	+	4.0
COc1nc(-c2ccc(Cl)cc2)ccc1-c1noc(-c2ccco2)n1	-3.8	80.4*	-17.9	i	-135.2
O=C1CN(S(=O)(=O)c2cc(C(F)(F)F)ccc2Cl)CCN1	.	.	.	.	6.5
O=C(CN1C(=O)c2ccccc2C1=O)OCC(=O)c1ccccc1	.	.	.	.	1.9
O=C(Nc1ccccc1C(=O)O)c1cncc(Br)c1	0.3	56.8	0.6*	i	-110.8
COc1ccc2cc(C(c3nnnn3C(C)(C)C)N3CCc4ccccc4C3)c(=O)[nH]c2c1 (configuration not stated)	-0.8	34.7	-4.1	i	.
Cc1cc2c(cc3c(=O)n(CC(=O)NCCCN4CC(C)CC(C)C4)ncn32)s1 (configuration not stated)	.	69.0*	1.1	i	7.1
CCc1ccc(C(C)NC(=S)NC2CCCCC2)cc1 (configuration not stated)	.	-2.5	-2.4	i	-24.4
O=S1(=O)N=C(SCCO)c2ccccc21	-5.0	92.2*	6.1	i	20.5
CC(/C=N/n1c(-c2ccc(C)cc2)n[nH]c1=S)=C\c1ccco1	-2.7	3.4	41.7	i	-52.3
O=c1cc(CSCc2ccc(Cl)cc2)[nH]c(=O)[nH]1	.	-2.1	0.5	i	-22.5
Cc1ccc(-c2c3c([nH]c(=S)c2C#N)CCCC3)o1	2.4	83.5*	55.6*	+	-42.0
c1ccc(-c2nnc(SCc3nc4ccccc4[nH]3)n2Cc2ccco2)nc1	-4.5	71.5*	7.9	i	-50.5
CC1CN(Cc2cnc(Cl)s2)CC(C)O1 (configuration not stated)	22.9*	38.9	-5.0	i	15.9
O=C(CSc1ncccn1)NN=C1CCCCCC1	-5.3	3.0	81.9*	+	0.6
CCn1nc(NS(=O)(=O)c2ccc(NC(C)=O)cc2)c2cc3ccccc3nc21	.	64.7*	-14.7	i	9.9
Cc1ccccc1N1CCN(C2CCCN(C(=O)c3cn4cccc(C)c4n3)C2)CC1 (configuration not stated)	.	40.8	-3.7	i	-0.7
Cc1nnc(N2C(=O)C(O)=C(C(=O)c3ccco3)C2c2ccc(C(C)C)cc2)s1 (configuration not stated)	-6.1	8.6	51.7*	+	30.7
Cc1nnc2ccc(-c3ccc(NC(=O)c4ccco4)cc3)nn12	-6.2	-2.0	74.1*	i	-10.9
COc1ccccc1N1CCN(Cc2cc(Br)c(O)c3ncccc23)CC1	-0.3	78.3*	18.1	i	10.2
COCCCN1C(=O)C(CC(=O)NCc2cccs2)CC(C(=O)N(C(C)C)C(C)C)=C1C (configuration not stated)	.	.	.	.	3.3
O=C(C=Cc1ccco1)c1ccc([N+](=O)[O-])cc1	.	.	.	.	-2.5
